The list is a sample of the results.
aSyn 5UTR act: Activators working through SNCA 5'UTR binding (MLPCN); alpha-synuclein 5'UTR reporter, activators screen; activity score, % (tested at 7.5 µM), hits read low; 7.1% of 300,000 active; in the data active = activity score below about -60%
The depositor's hits bear a star.

SMILES	aSyn 5UTR act
COC(=O)c1ccc(C(=O)NC2CCCc3c2cnn3-c2ccc(C)c(C)c2)cc1 (stereo not given)	104
Cc1ccc(CNC(=O)Nc2ccc(C)cc2)cc1	-75*
CC(C)c1cc(CNC(=O)CCc2nnc(CCCc3ccccc3)o2)on1	-77*
COC(=O)c1c(C)[nH]c(C(=O)CSc2ccc(Cl)cc2)c1C	-134*
COc1ccc(OCCOC(=O)c2cccs2)cc1	-66*
CC(NC(=O)Nc1ccc2c(c1)OCO2)C1CCCO1 (stereo not given)	-112*
CCOC(=O)c1sc2ccccc2c1NC(=O)c1coc2ccccc2c1=O	-74*
CCn1cnc2sc(C(=O)Nc3ccc4c(c3)OCO4)c(C)c2c1=O	-145*
COc1cccc(N2CCN(c3ncccn3)CC2)c1	-104*
Cc1cc(C)c(C#N)c(SCC(=O)c2cccs2)n1	-173*
CCOc1cc(N2CCOCC2)c(OCC)cc1NC(=O)c1cc(-c2ccco2)nc2ccccc12	114
Nc1c(Cl)cc(C2=NCCn3c2c2ccc([N+](=O)[O-])cc2[n+]3[O-])cc1Cl	61
C(=N\Nc1ncnc2ccccc12)/c1ccccc1	-212*
COCCSc1nnc(NC(=O)c2ccco2)s1	-81*
COc1cccc(Nc2nc(CC(C)=O)ns2)c1	-86*
CCOC(=O)c1ccc2c(c1)NCc1cccc(OC)c1O2	-129*
CCc1ccc(C(=O)Nc2cc3c(cc2Cl)OCCCO3)cc1	-172*
CCOC(=O)Cc1cc(-c2ccc(OC)cc2)nc2ccc3ccccc3c12	-117*
O=S(=O)(c1ccc(OCc2nc3ccccc3s2)c(Cl)c1)N1CCOCC1	-141*
O=C(Nc1ccc(O)c2c(=O)cc(-c3cccc(Cl)c3)oc12)c1cccc(Cl)c1	61
CCc1ccc(N=C2N=C(N)c3ccccc32)cc1	-98*
COc1ccccc1C(=O)N(C)c1nnc(-c2ccccc2)s1	-117*
COc1ccc(/C(N)=N/OC(=O)COc2ccccc2Cl)cc1	-141*
COc1ccccc1C(=O)Nc1cccc2cccnc12	-81*
Cn1cc(SCC(=O)Nc2nccs2)c2ccccc21	-165*
SMILES	aSyn 5UTR act
Nc1nc2ccccc2n1/N=C/c1ccc([N+](=O)[O-])s1	83
CN(C)/C=C/c1onc(-c2ccccc2Cl)c1C#N	-87*
O=C(COC(=O)/C=C/c1cccs1)Nc1nc(-c2cccc(Br)c2)cs1	-79*
CN1C(=O)/C(=C2\SC(N3CCCCCC3)=NC2=O)c2ccccc21	-153*
O=C(Nc1ccc(CN2CCOCC2)cc1)c1ccc(Cl)cc1	-207*
C[n+]1c(/C=C/c2ccc3c(c2)OCO3)ccc2ccccc21	-150*
CC(=O)N1CCN(c2ccc(NC(=O)c3ccc(C(C)(C)C)cc3)cc2)CC1	-96*
NNc1nc2c(-c3ccc(F)cc3)nnn2c2ccccc12	-141*
O=C(O)c1ccc2c3c(ncnc13)-c1ccccc1C2=O	107
O=C(O)COc1ccc(-c2nccc(-c3ccccn3)n2)cc1	72
CCOc1ccc(NC(=O)CN(C)c2ccc(S(=O)(=O)N(C(C)C)C(C)C)cn2)cc1OCC	61
CC(NC(=O)NC(=O)c1ccc(Cl)cc1Cl)C1CC1 (stereo not given)	-70*
O=C(/C=C/N1CCOCC1)c1ccc(-c2ccccc2)cc1	-123*
CC(C)CC(=O)NC(=S)NNC(=O)c1ccc(NC(=O)C2CCCCC2)cc1	75
C/C(=N/NC(=O)c1ccc(C)s1)c1ccncc1	-87*
CC(C)Oc1ccc(C(=O)Nc2ncn[nH]2)cc1	-65*
COC(=O)CSc1nc2ccc(C)cc2cc1C#N	-72*
Fc1ccc(/C=N/NC(=S)Nc2cccnc2)cc1F	-86*
O=C(NC1CCCCC1)c1cc2ccccc2cc1O	-81*
CC1(C(=O)OCC(=O)Nc2ccc3ccccc3c2)CC1(Cl)Cl (stereo not given)	-78*
O=C(NCC1CCOCC1)c1ccc2nc(Cc3cccc(Cl)c3)oc2c1	-79*
CNC1=C(N(C(C)=O)c2ccc(Br)cc2)C(=O)c2ccccc2C1=O	111
Cc1ccc(Nc2nc(-c3ccccc3)c(CC(=O)O)s2)cc1	-155*
CCc1ccc(OC(=O)Nc2ccccc2)cc1	-159*
COc1cccc(OCC(=O)O/N=C(\N)c2ccncc2)c1	-90*
SMILES	aSyn 5UTR act
CCOC(=O)Cc1csc(NC(=O)c2cnc3sc(C)cn3c2=O)n1	-112*
CCc1ccc2oc(-c3ccc(OC)cc3)cc(=Nc3c(C)n(C)n(-c4ccccc4)c3=O)c2c1	-77*
Cc1cccc(CSc2nnc(-c3ccco3)o2)c1	-64*
O=C(CCl)N(C/C=C/c1ccccc1)c1ccc2c(c1)OCCO2	-81*
CSC(=S)N/N=C/c1ccc(N(C)C)cc1	-96*
CNc1oc(-c2ccccc2)nc1C#N	-62*
CC(/C=N/NC(=O)CN1CCN(Cc2ccc(Cl)cc2)CC1)=C\c1ccco1	-87*
Cc1csc(SCC(=O)c2cc(C)n(Cc3cccs3)c2C)n1	73
COc1cc(Cl)ccc1OCc1cc(C(=O)N(C)CCc2cnn(C)c2)no1	-91*
S=C(Nc1ccc(Cl)c(Cl)c1)NC1CCCCC1	-75*
N/C(=N\OC(=O)COc1ccc2ccccc2c1Br)c1ccccn1	-107*
NNC(=O)COc1ccccc1[N+](=O)[O-]	-87*
Cc1nc2cc(NC(=O)c3ccc(S(=O)(=O)N(C)c4ccccc4)cc3)ccc2o1	-132*
CCCC(=O)c1ccc(N2CCCC2)c(F)c1	-139*
Cc1cc(=O)n2cc(-c3ccccc3)nc2[nH]1	-70*
Cc1cc(NC(=O)/C=C/c2ccccc2Cl)n(-c2nc3ccccc3[nH]2)n1	-111*
Cc1ccc(NC(=O)CNC(C)c2ccccc2)cc1 (stereo not given)	-73*
CCOC(=O)c1cnc2cc3c(cn2c1=O)CCCC3	-132*
O=C(NNc1c(F)c(F)cc(F)c1F)c1cc2ccccc2oc1=O	-122*
CC(=O)c1ccc(NC(=O)c2noc3c2CCC3)cc1	71
Cc1ccc(-c2ccc(/C=N/O)o2)cc1[N+](=O)[O-]	-66*
CCOC(=O)N/N=C/c1ccccc1F	-135*
O=C(Nc1cc([N+](=O)[O-])ccc1O)c1cccc([N+](=O)[O-])c1	-96*
CN(c1ccccc1)c1ccc(/C=N/N2CCOCC2)cc1	-156*
C/C(=N\NC(=O)c1cccs1)c1cccnc1	-83*
SMILES	aSyn 5UTR act
CCN(CC)c1cc(C)c2cc(NC(=O)c3ccccc3F)ccc2n1	-125*
CCn1cc(Cl)c(C(=O)Nc2cccc(C(F)(F)F)c2)n1	-105*
O=[N+]([O-])c1ccc(-c2cnc3ccccc3n2)cc1	-124*
CC(=O)CSc1ccc(-c2nc3ccccc3[nH]2)cn1	-72*
Cn1ccnc1SCC(=O)c1c[nH]c2ccccc12	-160*
CN(C)CCCN(C(=O)c1ccco1)c1nc2cc3c(cc2s1)OCO3	-185*
CC1CCN(c2ccc(-c3cccc(NC(=O)C(F)(F)F)c3)nn2)CC1	103
CN(C)c1ccc(-c2nnn(Cc3ccccc3Br)n2)cc1	-66*
C/C(N)=C(/C#N)C(=O)CSc1nnc(Nc2ccccc2C)s1	-77*
COCCCNC(=S)Nc1ccc(C)cc1[N+](=O)[O-]	-75*
Cc1nn(-c2nnc(NCc3ccccc3)nn2)c(C)c1Br	-85*
O=C(c1ccco1)N1CCN(c2ccc(N3CCCCC3)nn2)CC1	-133*
COc1cc(CN2CCC(C(=O)NCC(C)(C)CN(C)C)CC2)ccc1OCc1ccccc1	-67*
c1ccc2[nH]c(SCC3CCCCO3)nc2c1 (stereo not given)	-76*
Cc1cc(C(=O)NNC(=O)c2ccc(Cl)cc2Cl)c(C)o1	-76*
O=c1c2ccccc2nc2c3ccccc3c(NCc3ccco3)nn12	-82*

Screening results deposited in PubChem BioAssay by Broad Institute.
